In PubChem BioAssay AID589 (National Center for Advancing Translational Sciences (NCATS), 2007) one finds max dye-equivalent concentration data, which are given here for 36 compounds.

About 6,200 (11%) of roughly 59,000 compounds were called active. Roughly 9% stayed inconclusive and do not appear here. Rule as the data show it: active = max dye-equivalent concentration above about 10 nM; inconclusive = mostly about 1.1 nM to 9.6 nM; inactive = weaker than that. The list comes from a sample in which actives are over-represented; it also holds similar structures and randomly drawn compounds.

A short description of this assay: qHTS Assay for Spectroscopic Profiling in 4-MU Spectral Region. Particulars: compound autofluorescence, 340/450 nm, 4-MU equivalents; hits give high values. An outline of the steps:
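Compounds in 100 mM Tris, pH 8.0, sat 15 min at room temperature before fluorescence was read at 340 nm excitation/450 nm emission; a per-plate six-point 4-MU standard curve converted signals to dye-equivalent concentration at each compound concentration.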
Take `COc1ccc(CCN(C)CCN2C(=O)c3ccccc3C2=O)cc1OC`: the max dye-equivalent concentration entry is “inactive”.
Regarding `COc1ccc(S(=O)(=O)N2CCCC(C(=O)N3CCN(C)CC3)C2)cc1C` (stereo unspecified), the max dye-equivalent concentration entry is “inactive”.
The entry for `COc1ccc(Cl)cc1S(=O)(=O)N1CCN(CC(=O)C(C)(C)C)CC1` is “inactive”; for `CCOC(=O)c1cc(-c2nnc(-c3cc(OC)c(OC)c(OC)c3)o2)c(C)nc1C` it is 24 nM (active).
Then `O=C(Nc1ccc(S(=O)(=O)N2CCCCC2)cc1)c1cnccn1`, with “inactive”.
As for `Cc1cc(Cl)c(S(=O)(=O)NCCC(=O)O)cc1OCC(N)=O`, the max dye-equivalent concentration result was “inactive”.
Take `O=C(Nc1cccc2c1CCCC2)C1CCN(C(=O)NC2CCCCC2)CC1`: the max dye-equivalent concentration entry was “inactive”.
In the case of `c1ccc2c(c1)OCC(c1nn3cnnc3s1)O2` (stereo unspecified), the max dye-equivalent concentration result is “inactive”.
Consider `COC(=O)c1ccc(CSc2nncn2C)cc1`, for which the max dye-equivalent concentration result was “inactive”.
Consider `O=C(NCc1ccccn1)c1cc2ccccc2oc1=O`, for which the max dye-equivalent concentration is 22 nM (active).
Then `CN1CCN(CC(=O)C23CC4CC(CC(C4)C2)C3)CC1`, with “inactive”; and `CC1CC(C)CN(CC(=O)Nc2ccc(S(N)(=O)=O)cc2)C1` (stereo unspecified), with “inactive”.
As to `COc1ccc2nc(NC3=NCN(CC4CCCO4)CN3)nc(C)c2c1` (stereo unspecified), the max dye-equivalent concentration is 92 nM (active).
Consider `COc1ccc(N(C(=O)c2cccnc2)S(=O)(=O)c2ccc3c(c2)n(C)c(=O)n3C)cc1`, for which the max dye-equivalent concentration entry was “inactive”.
Turning to `CCN(CC)S(=O)(=O)c1ccc2[nH]cc(C(=O)NCCc3ccccc3)c(=O)c2c1`, the max dye-equivalent concentration result was “inactive”.
Turning to `Cc1cc(C)c2nc3c(c([C@H](O)[C@@H]4CCCCN4)c2c1)CC/C3=C/c1ccc(Cl)cc1`, the max dye-equivalent concentration result was “inactive”.
Turning to `CCNc1ncc2ncc(=O)n(Cc3cccc(OC)c3)c2n1`, the max dye-equivalent concentration is 14 nM (active).
Take `COc1ccc(-c2ccc(-c3noc(-c4ccncc4)n3)c(OC)n2)cc1`: the max dye-equivalent concentration was 17 nM (active).
Consider `CCOc1cc(-c2noc(CCC(=O)N3CCOCC3)n2)ccc1OC`, for which the max dye-equivalent concentration result was “inactive”.
With `CCC(C)(C)n1nnnc1C(c1cccs1)N1CCN(Cc2ccccc2)CC1` (stereo unspecified), the max dye-equivalent concentration result is “inactive”.
In the case of `Cc1cc(C)nc(NC2=NCC(=O)N2c2ccc(Cl)cc2)n1`, the max dye-equivalent concentration entry was “inactive”.
Then `CCC(=O)N(Cc1cc2cc(OC)ccc2[nH]c1=O)c1ccccc1C`, with 200 nM (active); and `COc1ccc(OCc2cccc(C(=O)N3CCCC3)c2)cc1`, with 19 nM (active); and `O=C(c1cc(C(F)(F)F)cc(C(F)(F)F)c1)N1CCC2(CCCN(Cc3ccncc3)C2)CC1`, with “inactive”.
As for `CS(=O)(=O)c1ccc2nc(NC(=O)CN3CCCCCC3)sc2c1`, the max dye-equivalent concentration result is “inactive”.
Turning to `CC(Sc1sc(=S)sc1SC(C)C(=O)O)C(=O)O` (stereo unspecified), the max dye-equivalent concentration entry was “inactive”.
Consider `Cc1ccc2c(c1)C(O)(CC(=O)c1cccnc1)C(=O)N2` (stereo unspecified), for which the max dye-equivalent concentration entry is “inactive”.
Take `C#CCNc1nc(C(C)C)nc2c1nnn2Cc1ccccc1F`: the max dye-equivalent concentration entry was “inactive”.
With `O=C(NC1(C(F)(F)F)N=C2SCCN2C1=O)c1ccco1` (stereo unspecified), the max dye-equivalent concentration result was “inactive”.
Regarding `CCOC(=O)c1c(C)[nH]c(C(=O)NCc2ccccc2OC)c1C`, the max dye-equivalent concentration entry was “inactive”.
In the case of `Cc1cccc(OCc2nnc(SCn3nnc4ccccc4c3=O)o2)c1`, the max dye-equivalent concentration entry is “inactive”.
Turning to `CN(C(=O)COc1ccccc1)c1nnc(-c2ccncc2)s1`, the max dye-equivalent concentration entry is “inactive”.
Take `CC(C)OC(=O)c1cc(NC(=O)C2C3CCC(O3)C2C(=O)O)cc(C(=O)OC(C)C)c1` (stereo unspecified): the max dye-equivalent concentration was 14 nM (active).
`Cc1c(NC(=O)c2cccnc2)c(=O)n(-c2ccccc2)n1C`: the max dye-equivalent concentration result is “inactive”.
With `CC(=O)Nc1ccc(S(=O)(=O)NCCc2ccccc2)cc1`, the max dye-equivalent concentration result was “inactive”.
With `Cc1ccc(NC(=O)C2CCCN(S(=O)(=O)c3c(C)noc3C)C2)c(C)c1` (stereo unspecified), the max dye-equivalent concentration entry is “inactive”.
